Source: PubChem BioAssay (National Center for Advancing Translational Sciences (NCATS))
TDP1 cell CPT: growth inhibition of DT40 Tdp1-/-;hTDP1 cells with camptothecin (screen for TDP1 inhibitors); Potency, µM (top dose mostly 46.2 µM), without a hit: top-dose activity change, negative = growth inhibition, hits mostly inhibitors; chicken DT40 Tdp1-/-;hTDP1 cells + 20 nM CPT, ATP luminescence, 48 h; AID 686979; 420,000 compounds, 12% hits; also: potency is read from the fitted curve at half-maximal effect; nearly all actives have a fitted effect of over 55% in size
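Cell growth measured by CellTiter-Glo luminescence after a minimum 48 h, 37 C compound exposure with 20 nM CPT in Tdp1-knockout DT40 cells stably expressing hTDP1, seeded 400/well; qHTS titration format.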
HT1080-NT tox: kills 2HG-producing HT-1080-NT fibrosarcoma cells | Potency, µM (top dose mostly 46.1 µM), for inactives: at the top dose activity, negative = less viability, most hits filed as cytotoxic | AID 686970 | HT-1080-NT fibrosarcoma viability, CellTiter-Glo ATP luminescence, 48 h | 360,000 compounds, 1.6% hits;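 also: NT is the 2HG producing partner of a matched IDH1 knockdown line; potency is read from the fitted curve at half-maximal effect; 0% = DMSO-treated cells and -100% = media-only wells without cells; nearly all actives have a fitted effect of over 55% in size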
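Toxicity toward the 2HG-producing NT line was scored as %Activity, normalised to DMSO and no-cell wells, from CellTiter-Glo luminescence after 48 hours' treatment.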
IL1B secr inh: blocks inflammasome-driven IL-1 beta release. THP-1 LPS/ATP IL-1B secretion, AlphaLISA, 16 h; hits give low values. activity change, % at 57.5 µM. 360,000 compounds, 4.7% hits. AID 743279; in the data active = activity change below about -50%; inconclusive = mostly about -30% to -49%
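THP-1 cells pretreated 1 hr with compounds (up to 57.5 uM final), then stimulated with LPS (250 ng/mL final) plus ATP (1.25 mM final); secreted IL-1B measured by AlphaLISA after 16 hr, decreased signal indicating inhibition.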
uPA generation: blocks generation of uPA at the cell surface | Potency, µM (titrated, usually from 38.3 µM), for inactives: at the top dose activity change, negative = inhibition, actives largely listed as inhibitors | 330,000 compounds, 0.31% hits | cell surface uPA generation assay, qHTS; active = well fitted inhibition curve with a large enough effect; inconclusive = small, poorly fitted or top-dose-only effect; inactive = no such curve, though single readings can be large or run the other way; tested in mouse RAW 264.7 cells; also: potency is read from the fitted curve at half-maximal effect; nearly all actives have a fitted effect of over 55% in size
TDP1 cell noCPT: qHTS for Inhibitors of human tyrosyl-DNA phosphodiesterase 1 (TDP1): qHTS in cells in absence of CPT; 420,000 compounds, 15% hits; Potency, µM (titrated, usually from 46.2 µM), inactives show at the top dose activity change, negative = growth inhibition, hits mostly inhibitors; AID 686978, 2013; DT40 Tdp1-/- hTDP1 cells, no CPT, ATP luminescence, 48 h; also: potency is read from the fitted curve at half-maximal effect; nearly all actives have a fitted effect of over 55% in size
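Growth kinetics read by CellTiter-Glo luminescence after ≥48 hr at 37 °C. Cells: DT40 Tdp1-/- stably carrying human TDP1, 400 per well, compound exposure in the absence of CPT (DMSO vehicle).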
HT1080 IDH1KD tx: kills HT-1080 cells with IDH1 knockdown | 360,000 compounds, 2% hits | HT-1080 IDH1 knockdown viability, ATP luminescence, 48 h | Potency, µM (titrated, usually from 46.1 µM), without a hit: at the highest dose activity, negative = toxicity, usual class: cytotoxic;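 also: potency is read from the fitted curve at half-maximal effect; 0% = DMSO wells and -100% = cell-free medium wells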
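HT-1080-IDH1KD cells (IDH1 knocked down), 750/well in RPMI with 5% FBS, treated with compound 48 h at 37 degrees C. Viability by CellTiter-Glo luminescence, normalised to DMSO and no-cell wells; concentration-response curves classed.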
* hit, by the source's call; ? = inconclusive; nt = no result given. Compounds with a hit are over-represented: about 19% of the library has one in this group of screens. Unless noted, calls follow the shape of the dose curve; as a rule, active = well fitted curve in the direction sought with a large enough effect; inconclusive = small, poorly fitted or top-dose-only effect, or another doubt; inactive = no such curve, though single readings can be large; an effect the other way counts as inactive or inconclusive. Unless noted, % is scaled to controls: 0 for no effect and ±100 for the full control effect.

SMILES | TDP1 cell CPT | HT1080-NT tox | IL1B secr inh | uPA generation | TDP1 cell noCPT | HT1080 IDH1KD tx
CCC(C)C(Nc1ncnc2scc(-c3ccccc3)c12)C(=O)O (configuration not stated) | -1% | -3% | 43 | 6% | -10% | -4%
COCCN(Cc1cc2cc(C)c(C)cc2nc1Cl)C(=O)Nc1ccccc1 | ? | -16% | 4 | -10% | ? | -1%
CCOC(=O)c1ccc2nc(C(F)(F)F)[nH]c(=O)c2c1 | 16µM* | -1% | 0 | -5% | 7.3µM* | -2%
NC(=O)c1ccsc1NC(=O)c1ccc2c(c1)CCCC2 | 15µM* | ? | -55* | ? | ? | ?
Cc1nc(-c2ccc(C)c(N3CCN(C(=O)Nc4cccc(Cl)c4C)CC3)c2)no1 | ? | nt | nt | nt | 16µM* | nt
O=C(/C=C/c1ccco1)NCC1CCCO1 (configuration not stated) | -10% | 4% | 13 | -2% | -10% | 8%
